PubChem BioAssay AID540303 (National Center for Advancing Translational Sciences (NCATS), 2011)
The whole screen tested about 330,000 compounds, of which about 1,000 (0.3%) were called active. Where a call stands in place of a potency, no number is given. Another 3% or so got no clear call; they are omitted. The call rests on the fitted dose curve; in most records, active means well fitted inhibition curve with a large enough effect; inconclusive means small, poorly fitted or top-dose-only effect; inactive means no such curve, though single readings can be large or run the other way; tested in mouse RAW 264.7 cells. This excerpt belongs to a sample that is enriched for actives.

assay: qHTS for Inhibitors of Cell Surface uPA Generation; details: cell surface uPA generation assay; series mostly up to 38.3 µM; further: nearly all actives have a fitted effect of over 55% in size
Outline: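 RAW 264.7 cells, 4000/well, given compound (1:5 dilutions, up to 38.3 uM final) and incubated 24 h at 37 C. Blocked uPA-dependent LF entry keeps ATP high; ATPlite luminescence read, 5 s exposure.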
Potency means the concentration at half of the fitted maximal effect.

SMILES	Potency
COc1cc(C(=O)CCc2ccc3c(c2)OCO3)cc(OC)c1OC	inactive
COc1ccc(-c2nnc(-c3ccc4ccccc4c3)o2)cc1	inactive
NC(=O)c1ncn([C@@H]2O[C@H](CNCc3cnc(N4CCOCC4)s3)[C@@H](O)[C@H]2O)n1	inactive
CCc1ccc(OCC2c3cc(OC)c(OC)cc3CCN2C(C)=O)cc1 (stereo not given)	inactive
N#CC1=C(N)Oc2cc(N)ccc2C1c1ccccc1 (stereo not given)	inactive
Cc1ccc(C(=O)O/N=C(\N)c2ccccn2)cc1Cl	8.91 µM (active)
CCCOc1ccc(Cn2ccnc2)cc1[N+](=O)[O-]	inactive
O=C(Nc1ncccc1O)c1ccc(S(=O)(=O)N2CCCC2)cc1	7.94 µM (active)
NNc1cccc(C=Cc2ccccc2)cc1=O	inactive
C[C@H](NC(=O)[C@@H]1Cc2ccccc2CN1C(=O)OC(C)(C)C)C(=O)NC1CCCC1	inactive
Cc1c[n+]([O-])ccc1[N+](=O)[O-]	inactive
COc1ccc2c(C(=O)c3ccc(C)cc3)n(CCC(N)=O)[n+]([O-])c2c1	inactive
COc1cccc2c1C(=O)c1c(O)c3c(c(O)c1C2=O)CC(O)(C(C)=NNC(=O)c1ccc(Cl)c(Cl)c1)CC3OC1CC(N)C(O)C(C)O1 (stereo not given)	inactive
C=CCNc1cnn(-c2ccc(C)cc2)c(=O)c1Cl	inactive
O=c1ccn([C@@H]2O[C@H](CNS(=O)(=O)c3cc4ccccc4s3)[C@@H](O)[C@H]2O)c(=O)[nH]1	inactive
Cc1ccc2c(c1)C1CN(C)CCC1N2C(=S)Nc1ccc(OC(F)F)cc1 (stereo not given)	inactive
O=C(N/N=C/c1cccc(O)c1)c1cc2c(ccc3ccccc32)o1	inactive
Cc1ccc(OCC(=O)OC(C)CN(C)Cc2ccccc2)cc1 (stereo not given)	inactive
O=C1/C(=C\c2ccc([N+](=O)[O-])cc2)CS(=O)(=O)C/C1=C/c1ccc([N+](=O)[O-])cc1	inactive
Nc1ccc2[nH]c(=S)sc2c1	inactive
COc1cccc(/C=C/C(=O)Nc2ccc3c(c2)OCCO3)c1	2.82 µM (active)
C[C@@H]1ON(C)[C@H]2C[C@H]3c4cc(N5CCN(C)CC5)ccc4CCN3C(=O)[C@@H]12	inactive

SMILES	Potency
OCCCNc1nc(-c2ccccc2)c2cc(Cl)ccc2n1	inactive
COc1ccc(C(=O)CC(=O)C(=O)Nc2cc([N+](=O)[O-])ccc2OC)cc1	inactive
O=C(NNC(=O)c1ccccc1O)c1ccccc1O	inactive
COc1ccc(S(=O)(=O)N2C[C@H]3CON(C)[C@H]3C[C@H]2c2cccc(Br)c2)cc1	inactive
CCCCCOc1ccc(CSC2=NCCN2)cc1[N+](=O)[O-]	10 µM (active)
Cc1nc2cc(NC(=O)Nc3cccc(F)c3)ccc2n1C	3.98 µM (active)
CC1(C)CC(N2CCN(C(c3ccccc3)c3ccccc3)CC2)=CC(=[N+]2CCCCC2)C1	1.12 µM (active)
O=[N+]([O-])c1cc2ccccc2nc1-c1ccccc1	inactive
COc1ccc(CNC(=O)C2CCCC2)cc1	inactive
COc1ccc2c(c1)c(=Cc1ccc(N(C)C)cc1)c1cc(-c3ccccc3)[n+](C)n12	inactive
Cc1ccn2cc(C(=O)NC3CCN(Cc4ccccc4)CC3)nc2c1	inactive
Cn1cc(C2OC(=O)c3ccccc32)c2ccccc21 (stereo not given)	inactive
COc1ccc(C(=O)O/N=C(\N)c2ccccn2)cc1[N+](=O)[O-]	inactive
Cn1c(CCN2CCCCCC2)nc2cc(NC(=O)Nc3ccccc3)ccc21	inactive
O=C(CNC(=O)[C@@H]1Cc2ccccc2CN1)NC1CCCCC1	inactive
CC1CCN(c2ccc(C(=O)NCc3ccc4c(c3)OCO4)cc2[N+](=O)[O-])CC1	inactive
COc1ccc(CNc2nc(NCc3ccc(OC)cc3)c3ncn(C4CCCC4)c3n2)cc1	1.41 µM (active)
OC(CNCc1ccc2c(c1)OCO2)COc1ccccc1 (stereo not given)	inactive
Cc1cccc(-n2ncc(Cl)c(Cl)c2=O)c1	10 µM (active)
C=CCOC(=O)N1CCC2CC1c1cc(-c3ccc(OC)cc3)ccc12 (stereo not given)	inactive
CCN(CC)S(=O)(=O)c1cccc(NC(=O)c2ccc(S(=O)(=O)N3CCCC3)cc2)c1	inactive
COc1ccc(CNc2ncnc3ccccc23)cc1	inactive

SMILES	Potency
Cc1cccc(N2C(=O)c3cccnc3C2=O)c1	inactive
O=C(CCNC(=O)c1ccc(Cl)cc1)NC1CCCc2ccccc21 (stereo not given)	5.62 µM (active)
O=C(Cc1ccc([N+](=O)[O-])cc1)NCCc1ccc2c(c1)OCO2	inactive
O=C1/C(=C\c2ccc(O)cc2)CCC1CNc1ccc(Cl)cc1 (stereo not given)	inactive
COC(=O)C1=CN(Cc2ccc(OC)c(OC)c2)C=C(C(=O)OC)C1c1cccs1	inactive
CN(C)C(CNC(=O)c1cc2ccccc2o1)c1ccccc1 (stereo not given)	inactive
CC(=O)OC1CCC2C3CCC4=C(CC(F)C(=O)C4)C3CCC12C (stereo not given)	inactive
COc1ccc(S(=O)(=O)N2CCc3ccccc32)cc1C(=O)Nc1cc(S(C)(=O)=O)ccc1Cl	inactive
COc1ccc(-c2cn3ccc(C)cc3n2)cc1	1 µM (active)
CC(C=Cc1ccccc1)=NNS(=O)(=O)c1ccc([N+](=O)[O-])cc1	inactive
OCCN1CCN(CCO)C1=S	inactive
COc1ccc(/C=C/C(=O)OCC(=O)N2CCN(S(=O)(=O)c3ccc(C)cc3C)CC2)cc1OC	inactive
CCc1c(Nc2ccccc2C)nc(N)[nH]c1=O	inactive
N/C(=N\OC(=O)c1ccc([N+](=O)[O-])cc1)c1ccccn1	inactive
CC(C)(C)c1nnc2sc(SCC(O)=C(C#N)c3nc4ccccc4[nH]3)nn2c1=O	inactive
CCN1CCN(CCNC(=O)c2ccc(/C=C3/Sc4ccccc4N(Cc4cccc(C)c4)C3=O)cc2)CC1	6.31 µM (active)
Cc1c(NS(=O)(=O)c2cccc(C(=O)Nc3ccc(SC(F)F)cc3)c2)c(=O)n(-c2ccccc2)n1C	inactive
O=C(NCC1(N2CCCCC2)CCCCC1)c1cccc(S(=O)(=O)Nc2ccccc2Cl)c1	inactive
CCN(CC)S(=O)(=O)c1ccc(-c2cn3ccc(C)cc3n2)cc1	inactive
Cc1c(/C=N/N2C(=O)C3C4C=CC(C4)C3C2=O)c2ccccc2n1C (stereo not given)	inactive
COCC(=O)N(C)[C@H]1C[C@H]2c3cc(Oc4ccccc4C)ccc3CCN2C(=O)[C@H]1[C@H](C)O	inactive
